Compound activity from PubChem.
Efa HMGR inh – inhibitors of E. faecalis class II HMGR, primary screen, biochemical, Enterococcus faecalis; HMG-CoA reductase (Enterococcus faecalis, mvaE); purified E. faecalis HMGR, NADPH absorbance 340 nm kinetic; inhibition, % at 10 µM; actives 0.41% (n = 190,000); AID 1066, 2008;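 active = inhibition above a set limit, the median over all tested compounds plus 3 SD, cut at about 9.5% in these data; inconclusive = no clear call, values can overlap the other calls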;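 note: enzyme runs in reverse so mevalonate oxidation gives rising NADPH absorbance; 0% = complete reaction with DMSO and 100% = background rate lacking mevalonate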
PABP1 MLLE inh – inhibitors of PABP1 MLLE–PAM2 peptide binding, primary screen, biochemical, fluorescence polarization, FITC-PAM2, GST-MLLE; Polyadenylate-binding protein 1 (Homo sapiens), P11940; AID 588489, 2011; actives 0.36% (n = 360,000); inhibition, % at 20 µM; in the data active = inhibition above about 35%, passing the limit was not always enough;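 note: plate controls were DMSO wells with GST-MLLE for no effect and wells lacking GST-MLLE protein for full effect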
Target sequence (P11940 whole entry, looked up): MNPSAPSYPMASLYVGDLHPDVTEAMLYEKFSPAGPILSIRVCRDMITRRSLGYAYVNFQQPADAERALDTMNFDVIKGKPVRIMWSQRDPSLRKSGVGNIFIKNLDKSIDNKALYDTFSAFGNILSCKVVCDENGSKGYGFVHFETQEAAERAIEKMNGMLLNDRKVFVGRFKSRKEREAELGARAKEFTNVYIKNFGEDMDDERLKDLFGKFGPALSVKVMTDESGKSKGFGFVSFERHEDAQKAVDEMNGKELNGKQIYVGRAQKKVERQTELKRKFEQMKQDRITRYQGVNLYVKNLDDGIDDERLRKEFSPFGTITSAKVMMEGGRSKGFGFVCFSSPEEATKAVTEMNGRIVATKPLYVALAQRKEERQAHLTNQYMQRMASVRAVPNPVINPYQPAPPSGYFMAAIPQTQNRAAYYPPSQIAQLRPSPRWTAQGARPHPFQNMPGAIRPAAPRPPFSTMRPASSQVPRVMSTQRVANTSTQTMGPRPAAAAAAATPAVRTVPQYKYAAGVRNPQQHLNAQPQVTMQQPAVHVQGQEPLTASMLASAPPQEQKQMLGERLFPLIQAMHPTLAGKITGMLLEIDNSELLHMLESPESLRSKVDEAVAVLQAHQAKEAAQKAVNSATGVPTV
PHOSPHO1 inh – PubChem AID 1565; actives 1.1% (n = 290,000); inhibition, % at 13.3 µM; Phosphoethanolamine/phosphocholine phosphatase (Homo sapiens), Q8TCT1; recombinant PHOSPHO1, absorbance phosphatase assay; in the data active = inhibition above about 60%
eIF4H FP inh – human eIF4H binding inhibitors, primary screen, translation initiation inhibitor project, biochemical, uHTS, fluorescence polarization | actives 0.94% (n = 290,000) | eIF4H fluorescence polarization binding assay | Eukaryotic translation initiation factor 4H (Homo sapiens), Q15056 | inhibition, % at 35 µM;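 note: calls also rest on retests at 20 µM and on dose response follow-up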
PABP FP inh – PABP poly(A) RNA binding inhibitors, primary screen, biochemical, fluorescence polarization, uHTS. Polyadenylate-binding protein 1 (Homo sapiens), P11940. calls only at 35 µM. actives 1% (n = 290,000);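 note: calls also rest on retests at 20 µM and on dose response follow-up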
Numbers without * were called inactive; i = inactive; ? = inconclusive; nt = not tested or not shown; + = active, no number. An excerpt weighted towards active compounds, which were near 2.4% of everything screened. Unless noted, the rule behind the calls is not given here.

SMILES | Efa HMGR inh | PABP1 MLLE inh | PHOSPHO1 inh | eIF4H FP inh | PABP FP inh
O=C1C(=O)c2ccccc2-c2ccccc21 | 2 | 3 | 100* | 4 | i
CCN1C(=O)/C(=C\c2ccc([N+](=O)[O-])s2)C(=O)NC1=S | 11* | nt | 28 | 52* | +
O=C1NC(=S)NC(=O)C1Cc1ccccc1O | nt | -54 | nt | nt | nt
O=C1C(=O)c2cccc3cccc1c23 | -1 | 9 | 4 | 2 | i
CCOC(=O)c1c(/N=C/c2c(O)n(-c3ccc(F)cc3)c(=S)[nH]c2=O)sc2c1CCCC2 | -2 | -13 | 3 | 4 | i
Cc1nc2ccccn2c1P(=S)(c1ccccc1)c1ccccc1 | nt | -5 | nt | nt | nt
Cc1ccccc1OP(=O)(Oc1ccccc1C)N1CCOCC1 | nt | -7 | nt | nt | nt
Cc1cccc(N2C(=O)CC(=O)NC2=O)c1 | -4 | -29 | -6 | 69* | i
O=c1c2ccccc2[se]n1-c1ccccc1 | 1 | 37* | 89* | -2 | i
COc1ccc(N2C(=O)CC(=O)NC2=O)cc1 | -1 | -5 | 14 | ? | +
CCOC(=O)c1c(/N=C/c2c(O)n(-c3ccccc3F)c(=S)[nH]c2=O)sc2c1CCCC2 | -2 | -72 | 94* | -7 | i
Clc1ccc(CSC(Cn2ccnc2)c2ccc(Cl)cc2Cl)cc1 (configuration not stated) | 11* | 3 | 6 | 1 | i
O=C1CC(=O)N(c2cccc(Cl)c2)C(=O)N1 | -5 | -26 | 47 | ? | ?
C[C@@H]1CN([C@@H](C)CO)C(=O)CCCn2nncc2CO[C@H]1CN(C)C(=O)Oc1ccccc1 | nt | -2 | nt | nt | nt
COc1ccc(C(=O)C2CCCN(Cc3ccc(C)s3)C2)c(OC)c1 (configuration not stated) | 4 | 0 | 35 | -7 | i
C=CCN1C(=O)/C(=C/c2ccc(Br)s2)C(=O)NC1=S | nt | -66 | -2 | 20 | i
CCOC(=O)[C@]1(C#N)[C@@H]2C=CC(C(C)=O)=CN2[C@@H](C(N)=O)[C@@H]1c1ccsc1 | -4 | 11 | 0 | 57* | +
Clc1ccc(COC(Cn2ccnc2)c2ccc(Cl)cc2Cl)cc1 (configuration not stated) | 6 | -1 | -4 | 6 | i
O=C1NC(=S)N(c2ccc(Cl)cc2)C(=O)/C1=C/N1CCN(C(=O)c2ccco2)CC1 | 0 | -114 | 14 | 79 | +
CN(C)C1C(=O)C(C(N)=O)=C(O)C2(O)C(=O)C3=C(O)c4c(O)cccc4C(C)(O)C3C(O)C12 (configuration not stated) | nt | 21 | -6 | 99* | +
CSCCC(c1nnnn1-c1c(C)cccc1C)N1CCC2(CC1)C(=O)NCN2c1ccccc1 (configuration not stated) | nt | 15 | nt | nt | nt
COc1ccc(CN2Cc3cc(N4CCCCC4)ccc3-n3nncc3C2)cc1 | nt | 17 | nt | nt | nt
COc1ccc(C2CC(c3c(O)n(CCc4ccccc4)c(=O)[nH]c3=O)=NN2)cc1OC (configuration not stated) | nt | -9 | 16 | 2 | i
COc1ccc(C(=O)C2CCCN(Cc3cccc(C)n3)C2)c(OC)c1 (configuration not stated) | nt | -6 | 28 | 92* | +
CC(C)(C)n1nnnc1C(c1ccccc1)N1CCC2(CC1)C(=O)NCN2c1ccccc1 (configuration not stated) | nt | 6 | nt | nt | nt
SMILES | Efa HMGR inh | PABP1 MLLE inh | PHOSPHO1 inh | eIF4H FP inh | PABP FP inh
COc1ccc(C(c2nnnn2C2CCCC2)N2CCC3(CC2)C(=O)NCN3c2ccccc2)cc1 (configuration not stated) | nt | 13 | nt | nt | nt
CCN(CC)c1ccc(N=Cc2c(O)n(-c3cc(OC)ccc3OC)c(=O)[nH]c2=O)cc1 | -2 | -96 | -8 | 99* | +
COc1ccc(NC2Oc3cc4c(cc3C(c3cc(OC)c(OC)c(OC)c3)C2C)OCO4)cc1 (configuration not stated) | nt | -14 | nt | nt | nt
COc1cc2c(cc1OC)C(c1c(O)n(CCc3ccccc3)c(=S)[nH]c1=O)NCC2 (configuration not stated) | nt | nt | 48 | ? | +
COc1cccc(C)c1NC1=NCCO1 | nt | -8 | nt | nt | nt
O=C1NCN(c2ccccc2)C12CCN(C(c1cccc3ccccc13)c1nnnn1C1CCCC1)CC2 (configuration not stated) | nt | -1 | nt | nt | nt
Cc1cccc(NC(=O)N2CCCC2)c1 | -6 | -3 | 62* | 1 | i
